From PubChem BioAssay (Tox21) come the findings set out here.

The structures appear in SMILES notation. Records with an inconclusive call do not appear. Calls of active or inactive are those of the source. Unless noted, calls come from the whole dose curve.

Assay [1] has as its target Estrogen receptor (Homo sapiens) (UniProt P03372). Nature of the assay: qHTS assay to identify small molecule agonists of the estrogen receptor alpha (ER-alpha) signaling pathway in the presence of an antagonist (AID 1259383). For activation: top concentration of the series differs between compounds. Note: nearly all actives have a fitted effect of over 15% in size. Note: potency is the fitted concentration of half-maximal effect. Put shortly:
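Luminescent ERE-luciferase reporter, VM7Luc4E2 cells (endogenous ER-alpha); 10.0nM ICI-182,780 final; 15-point compound titration; 22hr at 37C; ONE-Glo, 30min RT.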

A short description of assay [2]: qHTS assay to identify small molecule agonists or antagonists of the thyroid stimulating hormone receptor (TSHR) signaling pathway - wild type cell line counter screen (AID 1259384). Put shortly:
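Counter screen in untransfected Hek293: compounds (15-point titration, triplicate) plus phosphodiesterase inhibitor Ro20-1724 added after 18 h plating; 30 min RT. Intracellular cAMP via competitive d2/cryptate immunoassay, 1 h incubation.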
On the technique in general: qHTS replaces the single test concentration by a dilution series.

Assay [3] in a line: qHTS assay to identify small molecule agonists of the estrogen receptor alpha (ER-alpha) signaling pathway in the presence of an antagonist - cell viability counter screen (AID 1259386; active = well fitted curve in the direction sought with a large enough effect in the repeat runs; an effect the other way counts as inactive or inconclusive;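 note: series mostly up to about 92 µM; cells exposed to compounds for 22 h at 37 °C before the viability read; nearly all actives have a fitted effect of over 30% in size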). Put shortly:
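Using estrogen-depleted VM7Luc4E2 cells, the 15-concentration compound series was applied together with 10.0nM ICI-182,780 and incubated 22hr at 37C/5% CO2. Cell viability was then scored by CellTiter-Fluor.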

In assay [4] the target is Progesterone receptor (Homo sapiens) (UniProt P06401). Nature of the assay: qHTS assay to identify small molecule agonists of the progesterone receptor (PR) signaling pathway (AID 1346784). Note: nearly all actives have a fitted effect of over 30% in size. Put shortly: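 Reporter assay, GripTite PR-UAS-bla HEK 293T cells: 16 hr exposure to DMSO-dissolved compounds at 37C, 5% CO2, in steroid-depleted (2% charcoal-stripped FBS) medium; beta-lactamase measured by FRET fluorescence.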

For assay [5] the target is unchanged. Nature of the assay: qHTS assay to identify small molecule antagonists of the progesterone receptor (PR) signaling pathway (AID 1346795; active = well fitted inhibition curve with a large enough effect in the signal ratio in the repeat runs, not every such curve was filed as active; the % refers to the signal ratio; note: potency is the fitted concentration of half-maximal effect). Put shortly: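 Stimulus R5020 at 1 nM final; cells HEK293T PR-UAS-bla; medium with 2% charcoal-stripped FBS; compound exposure 16 hr at 37C, 5% CO2; detection by FRET beta-lactamase substrate, 2 hr, room temperature.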
Assay [6] can be described thus: qHTS assay to identify small molecule antagonists of the progesterone receptor (PR) signaling pathway - cell viability counter screen (AID 1346798; active = well fitted curve in the direction sought with a large enough effect in the repeat runs; an effect the other way counts as inactive or inconclusive; note: series mostly up to about 92 µM; nearly all actives have a fitted effect of over 50% in size). The procedure, abridged:
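In the same plates used for the beta-lactamase readout, cell viability of compound- and R5020-treated PR-UAS-bla HEK293T cells (16 hr, 37C) was assessed by CellTiter-Glo luminescence.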

Assay [7] can be described thus: qHTS assay to identify small molecule agonists of the progesterone receptor (PR) signaling pathway - cell viability counter screen (AID 1346799). Note: nearly all actives have a fitted effect of over 45% in size. Put shortly:
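Multiplexed viability read: CellTiter-Glo luminescence, 30 min RT, following LiveBLAzer FRET measurement on PR-UAS-bla HEK293T cells exposed to compounds 16 hr.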

Assay [8] can be described thus: qHTS assay to identify small molecule antagonists of the TGF-beta/Smad signaling pathway - cell viability counter screen (AID 1346824; active = well fitted curve in the direction sought with a large enough effect in the repeat runs; an effect the other way counts as inactive or inconclusive; note: nearly all actives have a fitted effect of over 50% in size). The procedure, abridged: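 Cytotoxicity counter-screen run in the same wells as the beta-lactamase Smad reporter read: CellTiter-Glo luminescence after 30 min at room temperature. HEK 293T SBE-bla cells had 5 hr compound exposure at 37 C with TGF-beta1 (0.25 ng/mL stock).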

Assay [9] in a line: qHTS assay to identify small molecule agonists of the TGF-beta/Smad signaling pathway - cell viability counter screen (AID 1346829; active = well fitted curve in the direction sought with a large enough effect in the repeat runs; an effect the other way counts as inactive or inconclusive; note: top concentration of the series differs between compounds; nearly all actives have a fitted effect of over 45% in size). Put shortly: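 In parallel with the Smad reporter read, viability of HEK 293T cells stably carrying SBE-bla is quantified by ATP luminescence following 5 hr compound treatment.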
In assay [10] the target is Thyrotropin receptor (Homo sapiens) (UniProt P16473). Nature of the assay: qHTS assay to identify small molecule antagonists of the thyroid stimulating hormone receptor (TSHR) signaling pathway (AID 1259385). Note: nearly all actives have a fitted effect of over 20% in size. The procedure, abridged: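 Antagonist mode: compound-treated TSHR-expressing HEK293 cells were stimulated with 1.5 ng/mL TSH (final) in presence of Ro20-1724 for 30 min at RT. HTRF cAMP detection after 1 h; each compound tested at 15 concentrations, triplicate.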
% is set by controls: 0 for no effect and ±100 for the full control effect.

Sequence of Thyrotropin receptor (Homo sapiens) (P16473 whole entry, looked up): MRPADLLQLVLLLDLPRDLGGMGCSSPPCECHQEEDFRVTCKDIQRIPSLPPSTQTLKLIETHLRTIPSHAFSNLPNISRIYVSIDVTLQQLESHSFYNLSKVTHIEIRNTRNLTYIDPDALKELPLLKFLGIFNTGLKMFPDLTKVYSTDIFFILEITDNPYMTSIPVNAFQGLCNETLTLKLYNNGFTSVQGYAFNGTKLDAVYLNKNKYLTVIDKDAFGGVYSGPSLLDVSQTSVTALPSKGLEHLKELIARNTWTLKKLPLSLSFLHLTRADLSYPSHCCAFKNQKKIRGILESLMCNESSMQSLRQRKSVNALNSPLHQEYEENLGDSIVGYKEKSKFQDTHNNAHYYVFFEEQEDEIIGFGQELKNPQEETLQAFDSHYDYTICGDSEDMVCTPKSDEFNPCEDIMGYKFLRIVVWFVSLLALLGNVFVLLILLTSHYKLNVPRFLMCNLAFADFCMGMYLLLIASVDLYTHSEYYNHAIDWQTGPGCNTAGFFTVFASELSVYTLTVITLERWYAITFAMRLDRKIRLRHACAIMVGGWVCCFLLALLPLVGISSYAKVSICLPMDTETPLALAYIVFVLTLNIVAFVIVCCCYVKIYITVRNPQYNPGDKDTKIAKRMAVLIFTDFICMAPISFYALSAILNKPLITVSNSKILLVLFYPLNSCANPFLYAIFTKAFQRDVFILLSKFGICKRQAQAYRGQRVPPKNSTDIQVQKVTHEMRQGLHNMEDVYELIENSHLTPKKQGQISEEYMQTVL
Sequence of Estrogen receptor (Homo sapiens) (P03372 whole entry, looked up): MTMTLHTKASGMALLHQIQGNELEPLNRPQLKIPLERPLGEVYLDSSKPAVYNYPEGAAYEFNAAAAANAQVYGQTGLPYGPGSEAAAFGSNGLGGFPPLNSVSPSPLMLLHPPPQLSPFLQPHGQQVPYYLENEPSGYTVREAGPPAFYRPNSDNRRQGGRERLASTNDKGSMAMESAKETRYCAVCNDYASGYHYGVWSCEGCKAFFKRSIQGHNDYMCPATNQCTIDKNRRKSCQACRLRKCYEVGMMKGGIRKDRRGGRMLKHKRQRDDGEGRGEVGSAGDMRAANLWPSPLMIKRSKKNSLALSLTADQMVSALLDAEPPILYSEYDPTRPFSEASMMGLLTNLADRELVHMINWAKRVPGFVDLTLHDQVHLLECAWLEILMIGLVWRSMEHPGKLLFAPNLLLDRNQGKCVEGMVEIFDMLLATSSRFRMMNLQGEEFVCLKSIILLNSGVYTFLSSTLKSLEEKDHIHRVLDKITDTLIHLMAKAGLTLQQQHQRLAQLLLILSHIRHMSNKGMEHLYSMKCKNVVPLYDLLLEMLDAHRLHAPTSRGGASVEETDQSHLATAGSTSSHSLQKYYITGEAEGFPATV
Sequence of Progesterone receptor (Homo sapiens) (P06401 whole entry, looked up): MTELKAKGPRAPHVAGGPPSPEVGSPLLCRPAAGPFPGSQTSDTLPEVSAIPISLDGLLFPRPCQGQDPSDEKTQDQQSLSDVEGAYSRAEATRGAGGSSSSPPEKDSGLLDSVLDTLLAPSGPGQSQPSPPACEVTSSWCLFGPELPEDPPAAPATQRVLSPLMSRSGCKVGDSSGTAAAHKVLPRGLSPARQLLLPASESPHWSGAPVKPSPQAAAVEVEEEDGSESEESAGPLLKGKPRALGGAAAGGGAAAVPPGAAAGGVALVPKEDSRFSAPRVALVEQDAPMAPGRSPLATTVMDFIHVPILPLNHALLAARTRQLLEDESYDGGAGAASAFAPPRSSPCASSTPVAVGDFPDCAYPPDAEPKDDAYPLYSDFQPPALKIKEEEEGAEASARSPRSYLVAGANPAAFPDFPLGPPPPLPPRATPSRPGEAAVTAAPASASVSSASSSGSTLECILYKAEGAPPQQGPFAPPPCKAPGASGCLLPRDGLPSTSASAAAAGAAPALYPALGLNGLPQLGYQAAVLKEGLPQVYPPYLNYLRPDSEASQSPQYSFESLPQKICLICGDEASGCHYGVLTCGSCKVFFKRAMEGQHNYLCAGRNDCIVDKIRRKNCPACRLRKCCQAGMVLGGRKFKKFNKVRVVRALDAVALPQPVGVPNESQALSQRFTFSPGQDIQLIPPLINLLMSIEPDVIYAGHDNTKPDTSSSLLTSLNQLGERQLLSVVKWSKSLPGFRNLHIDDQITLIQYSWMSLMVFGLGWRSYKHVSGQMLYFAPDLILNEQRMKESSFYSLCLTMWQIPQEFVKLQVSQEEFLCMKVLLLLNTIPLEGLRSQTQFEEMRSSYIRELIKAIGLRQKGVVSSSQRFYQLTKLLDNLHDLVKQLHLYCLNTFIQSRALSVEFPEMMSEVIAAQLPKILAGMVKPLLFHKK

Regarding `C=CCn1cc[n+](C)c1`, the Potency result in assay [1], in [4], in assay [5] and in [7] was “inactive” throughout. For the same molecule, the outcome in assay [2], in assay [3], in [6], in [8] and in [9] was inactive.

`CCC(=O)OCCOc1ccccc1`: the Potency result in assay [1], in assay [4], in [5] and in assay [7] was “inactive” in each case. In addition, the molecule was classed as inactive in assay [2], in assay [3], in assay [6], in assay [8] and in assay [9].

Take `Cc1ccccc1C#N`: the Potency result in assay [1], in assay [4], in [5] and in assay [7] was “inactive” each time. In addition, the molecule was called inactive in [2], in assay [3], in assay [6] and in assay [8].

Turning to `NNC(=O)OCc1ccccc1`, the Potency entry in assay [1], in assay [4], in [5] and in [7] was “inactive” throughout. Besides, the result in assay [2], in [3], in [6], in assay [8] and in assay [9] was inactive.

In the case of `CC(=O)SCC(CC(=O)c1ccc(C)cc1)C(=O)O` (stereo not drawn), the Potency result in assay [1], in assay [4], in assay [5] and in assay [7] was “inactive” throughout. Moreover, the molecule was classed as inactive in assay [2], in assay [3], in assay [6], in [8] and in assay [9].

As to `Clc1ccc2c(c1)Nc1ccccc1S2`, the Potency result in assay [1] and in assay [7] was “inactive” each time. In addition, the molecule was classed as inactive in assay [2], in assay [10], in assay [3], in [8] and in assay [9]. Besides, in [5], the Potency was 7.5 µM (active).

On to `O=Cc1ccc(C(=O)O)cc1`, for which the Potency entry in assay [1], in assay [4], in assay [5] and in [7] was “inactive” throughout. Also, the molecule was classed as inactive in assay [2], in [3], in assay [6], in assay [8] and in [9].

In the case of `CC/C=C\CCOC(=O)c1ccccc1`, the Potency result in [1] and in assay [7] was “inactive” each time. The outcome in assay [2], in assay [10], in assay [3], in assay [6], in assay [8] and in assay [9] was inactive.

`COc1cc(S(N)(=O)=O)cc(C(=O)O)c1OC`: the Potency result in assay [1] and in [7] was “inactive” in each case. The molecule was called inactive in [2], in [10], in assay [3], in assay [6], in assay [8] and in [9].

With `CCCCCCCCCCCCCCCCN(C)C`, in [1], the activation was 0.651% [at 8.39 µM] (inactive). Further, the cAMP activity change in assay [2] was -1.46% [at 8.39 µM] (inactive). In assay [10], the activity change, negative = inhibition is 1.02% [at 8.39 µM] (inactive). For the same molecule, the figures for the activity change, negative = cytotoxicity in assay [3], in assay [6] and in assay [7] were 0.513% [at 8.39 µM] (inactive), -0.0264% [at 8.39 µM] (inactive) and -6.19% [at 8.39 µM] (inactive), respectively. Moreover, the viability change, negative = cytotoxic in [8] was 3.18% [at 6.97 µM] (inactive).

On to `CN(C)CCc1c[nH]c2ccc(C[C@H]3COC(=O)N3)cc12`, for which the Potency entry in [1], in assay [4] and in assay [7] was “inactive” in each case. The outcome in [2], in assay [10], in [3], in [6] and in assay [8] was inactive.

Regarding `CC(=O)O[C@@H]1CC2C3CCc4cc(OC(=O)c5ccccc5)ccc4C3CCC2(C)[C@H]1OC(C)=O` (stereo partly drawn), the Potency in assay [1] was 0.0473 µM (active). The outcome in assay [2], in assay [10], in assay [3], in [8] and in assay [9] was inactive. For the same molecule, the Potency result in [4] and in [7] was “inactive” each time.

As for `CNC(C)=O`, the Potency entry in assay [1], in [4] and in assay [5] was “inactive” in each case. The call in assay [2], in [10], in [3], in [8] and in [9] was inactive.

Turning to `CC(=O)Nc1ccc(S(=O)(=O)Nc2cc(C)on2)cc1`, the Potency result in [1], in assay [4], in assay [5] and in [7] was “inactive” in each case. Further, the molecule was classed as inactive in assay [2], in assay [3], in assay [6], in assay [8] and in [9].

With `COC(=O)c1ccc(C(=O)O)cc1`, the Potency entry in assay [1], in [4] and in [7] was “inactive” in each case. Besides, the outcome in assay [2], in assay [10], in [3], in [6], in assay [8] and in [9] was inactive.

Regarding `NNC(=O)CCCCC(=O)NN`, the Potency result in assay [1], in assay [4], in assay [5] and in assay [7] was “inactive” throughout. Further, the result in assay [3], in assay [6] and in assay [8] was inactive.

For `CC(O)C(CO)C(C)O` (stereo not drawn), the Potency entry in assay [1], in [4], in [5] and in assay [7] was “inactive” each time. Besides, the outcome in [2], in assay [3], in assay [8] and in assay [9] was inactive.

For `COc1cc(OC)cc(OC)c1`, the Potency result in assay [1], in assay [4], in assay [5] and in [7] was “inactive” throughout. Besides, the outcome in [3], in assay [6], in [8] and in assay [9] was inactive.

Regarding `CN1C(CCl)Nc2cc(Cl)c(S(N)(=O)=O)cc2S1(=O)=O` (stereo not drawn), the Potency entry in assay [1], in [4], in assay [5] and in assay [7] was “inactive” throughout. The result in [3], in assay [6], in assay [8] and in [9] was inactive.

For `CC(C)CC(O)Cc1ccccc1` (stereo not drawn), the Potency result in assay [1], in assay [4], in [5] and in [7] was “inactive” throughout. The call in assay [2], in assay [3], in assay [8] and in assay [9] was inactive.

Turning to `Cc1cc(C)c(C)c(C)c1`, the Potency result in [1], in [4], in assay [5] and in assay [7] was “inactive” throughout. Further, the outcome in assay [3], in [6], in [8] and in [9] was inactive.
